PubChem BioAssay AID1159580 (chemical genetic matrix, 2015)
In all, about 5,500 compounds went through this assay and about 2,000 (36%) were called active. About 18% were inconclusive and are not listed. Cut-off read from the data, not from the text of the source: active = normalized growth mostly below about 0.91 (no sharp cut-off); inconclusive = no clear call, values can overlap the other calls; inactive = mostly above about 0.92. This is one part of the list.

Experiment: chemical genetic growth profiling, strain panel (AID 1159580);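 note: tested at 20 µM; growth read once vehicle control cultures reached saturation at 30 °C; 1 = growth at the plate median or of vehicle wells; lower values mean less growth of the strain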
Conditions: growth OD

Measured: normalized growth

CN(Cc1cc(Br)cc(Br)c1N)C1CCCCC1
active: S. cerevisiae deletion strains, locus YOR231W, strain MKK1, active compounds read low 0.841
inactive: S. cerevisiae deletion strains, locus YKL009W, strain mrt4, active compounds read low 1.01 | S. cerevisiae deletion strains, locus YKL068W, active compounds read low 1.01 | S. cerevisiae deletion strains, locus YKL085W, strain MDH1 (second series), active compounds read low 1.01 | S. cerevisiae deletion strains, locus YKL085W, strain MDH1, active compounds read low 1.01 | S. cerevisiae deletion strains, locus YKL160W, strain elf1, active compounds read low 1 | S. cerevisiae deletion strains, locus YKL190W, strain CNB1, active compounds read low 1.02 | S. cerevisiae deletion strains, locus YKR001C, strain vps1, active compounds read low 0.994 | S. cerevisiae deletion strains, locus YKR026C, strain gcn3, active compounds read low 1.04 | S. cerevisiae deletion strains, locus YKR091W, strain srl3, active compounds read low 1.03 | S. cerevisiae deletion strains, locus YLL001W, strain dnm1, active compounds read low 1.03 | S. cerevisiae deletion strains, locus YLL026W, active compounds read low 1.03 | S. cerevisiae deletion strains, locus YLL041C, strain sdh2, active compounds read low 1.05 | S. cerevisiae deletion strains, locus YLR027C, strain aat2, active compounds read low 1.01 | S. cerevisiae deletion strains, locus YLR039C, strain RIC1, active compounds read low 1.08 | S. cerevisiae deletion strains, locus YLR058C, strain SHM2, active compounds read low 1.01 | S. cerevisiae deletion strains, locus YLR102C, strain apc9, active compounds read low 1.02 | S. cerevisiae deletion strains, locus YLR113W, strain HOG1, active compounds read low 0.947 | S. cerevisiae deletion strains, locus YLR221C, strain rsa3, active compounds read low 0.997 | S. cerevisiae deletion strains, locus YLR258W, strain gsy2, active compounds read low 1.03 | S. cerevisiae deletion strains, locus YLR262C, strain YPT6 (second series), active compounds read low 0.982 | S. cerevisiae deletion strains, locus YLR262C, strain YPT6, active compounds read low 1.08 | S. cerevisiae deletion strains, locus YLR268W, strain sec22, active compounds read low 1.01 | S. cerevisiae deletion strains, locus YLR320W, strain mms22, active compounds read low 0.984 | S. cerevisiae deletion strains, locus YLR330W, strain CHS5, active compounds read low 1.02 | S. cerevisiae deletion strains, locus YLR342W, strain FKS1 (second series), active compounds read low 1 | S. cerevisiae deletion strains, locus YLR342W, strain FKS1, active compounds read low 1.02 | S. cerevisiae deletion strains, locus YLR357W, strain rsc2, active compounds read low 1.06 | S. cerevisiae deletion strains, locus YLR370C, strain arc18, active compounds read low 1.04 | S. cerevisiae deletion strains, locus YLR371W, strain rom2, active compounds read low 1.02 | S. cerevisiae deletion strains, locus YLR384C, strain iki3, active compounds read low 1.04 | S. cerevisiae deletion strains, locus YLR418C, strain cdc73, active compounds read low 1.02 | S. cerevisiae deletion strains, locus YML016C, strain PPZ1, active compounds read low 1.01 | S. cerevisiae deletion strains, locus YML032C, strain rad52, active compounds read low 0.986 | S. cerevisiae deletion strains, locus YML120C, strain ndi1, active compounds read low 1.04 | S. cerevisiae deletion strains, locus YML124C, strain tub3, active compounds read low 1.03 | S. cerevisiae deletion strains, locus YMR058W, strain fet3, active compounds read low 0.995 | S. cerevisiae deletion strains, locus YMR078C, strain ctf18, active compounds read low 1.04 | S. cerevisiae deletion strains, locus YMR125W, strain sto1, active compounds read low 1.06 | S. cerevisiae deletion strains, locus YMR129W, active compounds read low 1.04 | S. cerevisiae deletion strains, locus YMR205C, strain PFK2, active compounds read low 1.04 | S. cerevisiae deletion strains, locus YMR223W, strain ubp8, active compounds read low 1 | S. cerevisiae deletion strains, locus YMR231W, strain pep5, active compounds read low 1.04 | S. cerevisiae deletion strains, locus YMR307W, strain GAS1, active compounds read low 1.17 | S. cerevisiae deletion strains, locus YNL067W, strain RPL9B, active compounds read low 0.966 | S. cerevisiae deletion strains, locus YNL071W, strain lat1, active compounds read low 1.04 | S. cerevisiae deletion strains, locus YNL183C, strain NPR1, active compounds read low 0.838 | S. cerevisiae deletion strains, locus YNL209W, strain ssb2, active compounds read low 1.03 | S. cerevisiae deletion strains, locus YNL233W, strain BNI4, active compounds read low 1.01 | S. cerevisiae deletion strains, locus YNL248C, strain rpa49, active compounds read low 1.04 | S. cerevisiae deletion strains, locus YNL250W, strain rad50, active compounds read low 1.05 | S. cerevisiae deletion strains, locus YNL271C, strain bni1, active compounds read low 1.02 | S. cerevisiae deletion strains, locus YNL298W, strain CLA4, active compounds read low 1.03 | S. cerevisiae deletion strains, locus YNL307C, strain MCK1, active compounds read low 1.01 | S. cerevisiae deletion strains, locus YNL322C, strain KRE1 (second series), active compounds read low 1.06 | S. cerevisiae deletion strains, locus YNL322C, strain KRE1, active compounds read low 1.02 | S. cerevisiae deletion strains, locus YNR049C, strain mso1, active compounds read low 1.02 | S. cerevisiae deletion strains, locus YNR052C, strain pop2, active compounds read low 1.01 | S. cerevisiae deletion strains, locus YOL006C, strain TOP1, active compounds read low 0.804 | S. cerevisiae deletion strains, locus YOL012C, strain htz1 2.06 | S. cerevisiae deletion strains, locus YOL147C, strain pex11, active compounds read low 1.03 | S. cerevisiae deletion strains, locus YOR001W, strain rrp6, active compounds read low 1.01 | S. cerevisiae deletion strains, locus YOR061W, strain CKA2, active compounds read low 1.01 | S. cerevisiae deletion strains, locus YOR069W, strain VPS5, active compounds read low 1.02 | S. cerevisiae deletion strains, locus YOR070C, strain gyp1, active compounds read low 1.03 | S. cerevisiae deletion strains, locus YOR080W, strain dia2, active compounds read low 1.07 | S. cerevisiae deletion strains, locus YOR083W, strain WHI5, active compounds read low 0.988 | S. cerevisiae deletion strains, locus YOR106W, strain vam3, active compounds read low 1.01 | S. cerevisiae deletion strains, locus YOR136W, strain idh2, active compounds read low 1.01 | S. cerevisiae deletion strains, locus YOR144C, strain elg1, active compounds read low 1.02 | S. cerevisiae deletion strains, locus YOR184W, strain ser1, active compounds read low 0.935 | S. cerevisiae deletion strains, locus YOR265W, strain rbl2, active compounds read low 1.05 | S. cerevisiae deletion strains, locus YOR270C, strain vph1, active compounds read low 0.811 | S. cerevisiae deletion strains, locus YOR290C, strain snf2, active compounds read low 1 | S. cerevisiae deletion strains, locus YOR316C, strain cot1, active compounds read low 1.02 | S. cerevisiae deletion strains, locus YPL051W, strain arl3, active compounds read low 0.983 | S. cerevisiae deletion strains, locus YPL078C, strain atp4, active compounds read low 1.01 | S. cerevisiae deletion strains, locus YPL106C, strain sse1, active compounds read low 1 | S. cerevisiae deletion strains, locus YPL240C, strain hsp82, active compounds read low 1.02 | S. cerevisiae deletion strains, locus YPL241C, strain CIN2, active compounds read low 1.01 | S. cerevisiae deletion strains, locus YPL256C, strain CLN2, active compounds read low 0.944 | S. cerevisiae deletion strains, locus YPR119W, strain clb2, active compounds read low 1.01 | S. cerevisiae deletion strains, locus YPR141C, strain kar3, active compounds read low 1.02 | S. cerevisiae deletion strains, locus YPR163C, strain tif3, active compounds read low 1.03 | S. cerevisiae deletion strains, locus YPR167C, strain met16, active compounds read low 1.01 | S. cerevisiae deletion strains, strain wtn01, active compounds read low 0.995 | S. cerevisiae strains, strain wild type, active compounds read low 1.01
